Screens from PubChem BioAssay.
Hits are enriched below; roughly 4.7% of the tested compounds scored in any of these assays.
S2 tox – cell viability loss in ATXN counter-screen; S2 cells (HEK-293 line with an ATXN2-luciferase reporter) viability, CellTiter-Fluor protease fluorescence, 24 h; 400,000 compounds, 0.49% hits; Potency, µM (titrated, usually from 56.7 µM), usual class: cytotoxic; AID 651635; further: nearly all actives have a fitted effect of over 40% in size
D3 ag – D3 dopamine receptor (human) agonism; 410,000 compounds, 0.58% hits; D3R DiscoveRx beta-arrestin cells, luminescence, 90 min; P35462; max activation, %; AID 652048; in the data active means max activation above about 30%
Target sequence (P35462 whole entry, looked up): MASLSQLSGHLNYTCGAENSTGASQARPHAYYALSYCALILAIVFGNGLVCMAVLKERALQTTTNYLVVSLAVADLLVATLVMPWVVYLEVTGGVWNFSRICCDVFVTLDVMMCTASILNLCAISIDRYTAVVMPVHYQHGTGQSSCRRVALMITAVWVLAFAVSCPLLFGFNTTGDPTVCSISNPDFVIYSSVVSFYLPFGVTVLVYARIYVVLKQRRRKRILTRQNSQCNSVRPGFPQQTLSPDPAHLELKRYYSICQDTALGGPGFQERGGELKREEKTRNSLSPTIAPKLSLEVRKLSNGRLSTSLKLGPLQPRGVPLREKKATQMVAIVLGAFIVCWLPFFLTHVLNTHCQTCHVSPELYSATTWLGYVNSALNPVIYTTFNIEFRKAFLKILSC
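Cells at 1500/well, incubated overnight, then treated with pinned compounds (dopamine as control) for 90 min at 37 degrees C. DiscoveRx reagent added for 30 - 60 minutes at room temperature; luminescence read.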
TGFb inhibitor – inhibitors of TGF-b signaling | Potency, µM (series often up to 46.1 µM), most hits filed as inhibitors | 410,000 compounds, 1.2% hits | HepG2 CAGA-GFP TGF-b/SMAD3 reporter, GFP fluorescence, 18 h; TGF-beta stimulated, 500 pg/mL final; further: nearly all actives have a fitted effect of over 65% in size
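Using HEPG2 CAGA-GFP reporter cells at 1000 cells/well, we pinned test compounds, stimulated with recombinant TGF-beta (500 pg/mL final) and measured total well GFP after 18 h.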
D3 antag – antagonists of human D3 dopamine receptor | P35462 | D3R cells, DiscoveRx beta-arrestin luminescence, antagonist mode; active compounds read low | AID 652054 | 360,000 compounds, 2.5% hits | max response, negative = inhibition, %; in the data active means max response below about -50%; inconclusive means no clear call, values can overlap the other calls
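Cells expressing the human receptor were seeded at 1500 cells/well, incubated overnight at 37 degrees C in 5% CO2, then exposed to library compounds with dopamine controls for 90 minutes at 37 degrees C before luminescent detection.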
HepG2 tox – HepG2 cytotoxicity, counter-screen for TGF-b inhibitors; HepG2 CAGA-GFP viability, ATP luminescence, 18 h; Potency, µM (highest dose often 46.1 µM), most hits filed as cytotoxic; 410,000 compounds, 0.76% hits; AID 588856
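CellTiter-Glo luminescence gave cytotoxicity after 18 hours at 37 degrees C. The cells were HepG2 CAGA-GFP in 1% FBS DMEM, stimulated with 500 pg/mL TGF-beta after compound addition. %Activity was normalised to no-cell wells (complete cell-killing) and DMSO (no toxicity), and curves were fitted and classified.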
ATXN2 expr inh – ATXN2 expression inhibition; HEK-293 ATXN2-luciferase reporter, luminescence, 24 h; 360,000 compounds, 0.72% hits; AID 1745845; Potency, µM (highest dose often 57 µM), usual class: inhibitors; further: nearly all actives have a fitted effect of over 55% in size
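ATXN2-luciferase reporter cells (luciferase flanked by upstream and downstream ATXN2 gene portions) were treated 24 h at 37 °C with compounds at up to 57 uM. SteadyGlo luminescence gave expression; GF-AFC fluorescence gave viability.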
A number is an active result; ! = not confirmed by another sample. Unless noted, the call rests on the fitted dose curve; in most records, active means well fitted curve in the direction sought with a large enough effect; inconclusive means small, poorly fitted or top-dose-only effect, or another doubt; inactive means no such curve, though single readings can be large; an effect the other way counts as inactive or inconclusive.

Results for O=C(NC1CCCC1)c1ccc(CSc2nc3ccncc3n2Cc2ccc(F)cc2)cc1 ?
S2 tox: inconclusive; D3 ag: inactive; TGFb inhibitor: 7.94µM!; D3 antag: inactive; HepG2 tox: inactive; ATXN2 expr inh: inconclusive

How did CCCN1CCN(CCCNC(=O)c2ccc3c(c2)sc2nc(-c4ccc(OCC)cc4)cn23)CC1 do in these assays?
D3 ag: inactive; TGFb inhibitor: inactive; HepG2 tox: inactive

Results for Oc1ccccc1C1C=C(c2ccc3c(c2)OCO3)NC(c2ccc(Br)cc2)N1 (stereo unspecified) ?
TGFb inhibitor: inactive; HepG2 tox: inactive

How did COCCOCCn1c(/C=C/c2ccccc2)nc2ccccc21 do in these assays?
S2 tox: inconclusive; D3 ag: inactive; TGFb inhibitor: inconclusive; D3 antag: inactive; HepG2 tox: inactive; ATXN2 expr inh: inactive

How did CCOC(=O)C1=CN(Cc2cccc(F)c2)S(=O)(=O)N(C)C1c1cccc(OC)c1 (stereo unspecified) do in these assays?
S2 tox: inactive; D3 ag: 37.5; TGFb inhibitor: inactive; D3 antag: inactive; HepG2 tox: inactive; ATXN2 expr inh: inactive

What do the screens show for `CCOC(=O)c1cc2cc(OC)ccc2n1C1CCN(CCc2ccccc2)CC1`?
S2 tox: inconclusive; D3 ag: inactive; D3 antag: -109; ATXN2 expr inh: inactive

Results for Cc1ccc(/C=C/S(=O)(=O)NCC(=O)OCC(=O)Nc2ccc(C(N)=O)cc2)cc1 ?
S2 tox: inactive; D3 ag: inactive; TGFb inhibitor: inactive; D3 antag: inactive; HepG2 tox: inactive; ATXN2 expr inh: inactive

How did COc1ccc(OCC(=O)NCC(c2ccc(OC)cc2)N2CCCCC2)cc1 (stereo unspecified) do in these assays?
S2 tox: inactive; D3 ag: inactive; TGFb inhibitor: inactive; D3 antag: -62; HepG2 tox: inactive; ATXN2 expr inh: inactive

How did CC(=O)N1c2c(cc(Br)cc2S(=O)(=O)NCc2ccccc2Cl)CC1C (stereo unspecified) do in these assays?
S2 tox: inactive; D3 ag: inactive; TGFb inhibitor: inactive; HepG2 tox: inactive; ATXN2 expr inh: inactive

How did CC(C)CN1C(=O)C(=O)N(CC(=O)NCc2ccc3c(c2)OCO3)C1=O do in these assays?
S2 tox: inactive; D3 ag: inactive; TGFb inhibitor: inconclusive; D3 antag: -52; HepG2 tox: inactive; ATXN2 expr inh: inactive

Results for Cc1ccc(Cl)cc1NC(=O)CSC(N)=O ?
S2 tox: inactive; D3 ag: inactive; TGFb inhibitor: inactive; D3 antag: -68; HepG2 tox: inactive; ATXN2 expr inh: inactive

How did Cc1nn(-c2ccccc2)c(C)c1C(=O)OCC(=O)Nc1ccccc1F do in these assays?
S2 tox: inactive; D3 ag: inactive; TGFb inhibitor: inactive; D3 antag: inactive; HepG2 tox: inactive; ATXN2 expr inh: inactive

Results for COc1cccc(CNC(=O)c2c(OC)cc(=O)n3c2CCN(C(=O)c2ccc(C)nc2)CC3)c1 ?
S2 tox: inactive

How did O=C(NCCCN1CCN(c2cccc(Cl)c2)CC1)c1ccc(N2CCCC2=O)cc1 do in these assays?
S2 tox: inactive; D3 ag: inactive; TGFb inhibitor: inactive; D3 antag: inconclusive; HepG2 tox: inactive; ATXN2 expr inh: inactive

What do the screens show for `O=[N+]([O-])/C=C/c1cn(Cc2ccc(F)cc2)c2ccccc12`?
S2 tox: inconclusive; D3 ag: inactive; TGFb inhibitor: 7.94µM; D3 antag: inactive; HepG2 tox: inactive; ATXN2 expr inh: inconclusive

How did COc1ccc(C(C)(O)c2nc(/C=C/c3ccccc3)cs2)cc1 (stereo unspecified) do in these assays?
S2 tox: inactive; D3 ag: inactive; TGFb inhibitor: inactive; D3 antag: -78; HepG2 tox: inactive; ATXN2 expr inh: inactive

What do the screens show for `CCc1nnc(NC(=O)c2ccc(S(=O)(=O)N(CCOC)CCOC)cc2)o1`?
S2 tox: inactive; D3 ag: inactive; TGFb inhibitor: inactive; D3 antag: inconclusive; HepG2 tox: inactive; ATXN2 expr inh: inactive
